Rows were chosen to be rich in hits. Some 2.6% of all compounds tested hit in one or more screens of this group.
PHOSPHO1 block: PHOSPHO1 (human) inhibition | Q8TCT1 | recombinant PHOSPHO1, absorbance phosphatase assay | inhibition, % at 13.3 µM | 290,000 tested, 1.1% active | AID 1565; in the data active means inhibition above about 60%
MLLE-PAM2 inh: blocks PAM2 peptide binding to the PABP1 MLLE domain; GST-MLLE / FITC-PAM2 fluorescence polarization; inhibition, % at 20 µM; P11940; 360,000 tested, 0.36% active; in the data active means inhibition above about 35%, passing the limit was not always enough;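 further: plate controls were DMSO wells with GST-MLLE for no effect and wells lacking GST-MLLE protein for full effect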
Target sequence (P11940 whole entry, looked up, the tested form may be a part): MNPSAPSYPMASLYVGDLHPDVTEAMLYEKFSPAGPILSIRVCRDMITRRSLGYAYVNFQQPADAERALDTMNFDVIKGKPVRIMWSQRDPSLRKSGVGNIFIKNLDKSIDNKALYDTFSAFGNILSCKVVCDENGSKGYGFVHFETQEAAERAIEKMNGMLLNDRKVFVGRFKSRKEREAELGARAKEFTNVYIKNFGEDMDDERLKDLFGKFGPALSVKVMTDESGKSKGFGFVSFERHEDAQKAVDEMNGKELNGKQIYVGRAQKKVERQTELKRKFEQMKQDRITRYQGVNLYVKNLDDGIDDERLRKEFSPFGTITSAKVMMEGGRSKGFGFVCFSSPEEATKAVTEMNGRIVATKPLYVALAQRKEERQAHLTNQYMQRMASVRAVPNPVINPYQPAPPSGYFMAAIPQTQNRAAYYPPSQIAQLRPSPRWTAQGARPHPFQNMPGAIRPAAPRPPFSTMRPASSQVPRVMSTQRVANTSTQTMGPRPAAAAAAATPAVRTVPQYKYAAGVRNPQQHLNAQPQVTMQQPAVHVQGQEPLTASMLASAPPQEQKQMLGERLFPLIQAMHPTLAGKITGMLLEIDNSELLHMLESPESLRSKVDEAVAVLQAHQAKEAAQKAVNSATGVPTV
eIF4H inh: inhibitors of RNA binding by human eIF4H | inhibition, % at 35 µM | Q15056 | eIF4H fluorescence polarization binding assay | 290,000 tested, 0.94% active;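 further: calls also rest on retests at 20 µM and on dose response follow-up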
CRFBP-R2 block: antagonists of CRF-binding protein/CRF-R2 receptor complex; inhibition, % at 11.8 µM; 350,000 tested, 0.59% active; HEK293 CRF-R2/CRF-BP, CRF-induced calcium fluorescence;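 active means inhibition of the ligand-induced calcium signal above about 50% at the single tested concentration, limit read from the data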
PABP polyA inh: PABP-poly(A) binding inhibition | P11940 | PABP-poly(A) RNA binding, fluorescence polarization | inhibition, % at 35 µM | 290,000 tested, 1% active | AID 2014;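 further: calls also rest on retests at 20 µM and on dose response follow-up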
Numbers without * were called inactive; ? = inconclusive; · = no result shown; + = active, no number. Unless noted, how the calls were made is not given here.

SMILES	PHOSPHO1 block	MLLE-PAM2 inh	eIF4H inh	CRFBP-R2 block	PABP polyA inh
CCOc1ccc(C(=S)N2CCOCC2)cc1OC	-4	21	0	4	-3
O=C(Nc1ccc(Cl)cc1)[C@@H]1[C@@H]2C(=O)N(c3ccc4ccccc4c3)C(=O)[C@@H]2[C@H]2C=CC=NN21	76*	-4	-1	3	7
CC(C)(C)c1ccc2c(c1)OC(C(=O)N/N=C\c1ccccn1)CO2 (stereo not drawn)	-2	-5	7	-6	-1
COc1cccc(-c2nnc(SCc3ccc(C#N)cc3)n2Cc2ccco2)c1	65*	-97	-8	16	-3
CC(C)(C)NC(=O)C(c1ccc(O)cc1)N(Cc1ccc2c(c1)OCO2)C(=O)CCl (stereo not drawn)	·	-6	·	80*	·
O=c1cc(-c2ccc([N+](=O)[O-])cc2)nc2cc(-c3ccc(F)cc3)[nH]n12	-9	8	63	75*	+
O=C(CCNC(=O)OCC1c2ccccc2-c2ccccc21)NOCc1ccccc1	·	5	·	1	·
N#CC1=C2N=C(N)c3ccccc3N2C2=C(C(=O)CCC2)C1c1ccc(F)cc1 (stereo not drawn)	23	-10	40	0	22
Cc1ccc(NC(=O)CSc2nccc(=O)[nH]2)c(S(=O)(=O)N2CCOCC2)c1	64*	10	-5	4	0
CC(=O)NC(=S)Nc1ccc(NC(=S)NC(=O)/C=C/c2ccco2)cc1	18	14	·	-18	·
COCCNC(=O)c1ccc(Cn2c(=S)[nH]c3cc4c(cc3c2=O)OCO4)cc1	98*	-46	-4	11	-1
CCC(SC1=NCCS1)C(=O)Nc1ccc(S(N)(=O)=O)cc1 (stereo not drawn)	-3	41*	7	-3	-1
Oc1[nH]c(N=C2N=c3ccccc3=N2)c2ccccc12	5	13	80*	-21	43*
COc1ccc(C(C)C)cc1-c1cncc(NC(C)=O)n1	·	1	·	·	·
CN(C)/C=C(\C=O)c1onc(-c2ccccc2Cl)c1C#N	32	-1	9	-4	5
C=Cn1cc[n+](CC(=O)c2ccc(Br)cc2)c1	39	-1	-7	10	-5
C[C@@H]1CN([C@@H](C)CO)C(=O)c2cc(NC(=O)C3CCCCC3)ccc2O[C@@H](C)CCCCO[C@@H]1CN(C)C(=O)CCCN(C)C	·	6	·	11	·
CC(=O)C1=C(C)NC(SCC(=O)c2cc(Cl)ccc2Cl)=C(C#N)C1c1ccco1 (stereo not drawn)	78*	-25	0	-54	20
O=C(Nc1nc2ccsc2c(=O)s1)c1ccco1	-11	-6	64*	-5	23
OC(c1ccccc1)C(NCc1ccccc1)c1ccccc1 (stereo not drawn)	·	3	·	-17	·
Clc1ccc(CSc2nnc(-c3c[nH]c4ccccc34)o2)cc1	17	-17	1	3	8
O=C(NCC1CCCCC1)c1csc([C@@H]2O[C@H](CO)[C@H](O)[C@H](O)[C@H]2O)n1	·	6	·	·	·
Fc1ccc(NC(=S)Nc2ccc(Br)cc2)cc1	-10	40*	1	38	2
CCOc1ccc(C2/C(=C(\O)c3ccc4c(c3)OCCO4)C(=O)C(=O)N2CCCN2CCOCC2)cc1OC (stereo not drawn)	12	-2	-2	-12	-4
CCOc1cc(OCC)nc(S(C)(=O)=O)n1	-11	9	0	5	8
SMILES	PHOSPHO1 block	MLLE-PAM2 inh	eIF4H inh	CRFBP-R2 block	PABP polyA inh
Cc1ccc(NC(=O)c2nc3nccc(C)n3n2)cc1S(=O)(=O)N1CCCCC1	·	-8	·	3	·
CCOC(=O)N1CCN(C(=O)CSc2nnc(-c3ccc(C(C)(C)C)cc3)o2)CC1	-1	6	1	89*	-11
CCOC(=O)C1CCCN(C(=O)c2ccc(SC(F)(F)F)cc2)CC1 (stereo not drawn)	·	-2	·	·	·
CC(=O)c1ccc(N2C(=O)C3C(C2=O)C(C(=O)c2ccc(Cl)cc2)N2CCCC32)cc1 (stereo not drawn)	-65	·	?	-22	?
CCN1C(N(C)CCc2cccs2)=N[C@@H](c2ccccc2)C(C(=O)OC)=C1C	-114	-101	0	-2	54*
CCCCc1ccc(NC(=O)CSc2nnc(C)c(=O)n2N)cc1	63*	14	-1	2	0
CC(=O)NC(Cc1ccccc1)C(=O)OCC(=O)c1ccccc1 (stereo not drawn)	-7	16	-2	3	-2
S=C(c1ccc(N2CCOCC2)cc1)N1CCOCC1	20	38*	5	13	4
COCCCn1c(-c2ccc(S(=O)(=O)N3CCOCC3)cc2)csc1=Nc1ccccc1	69*	3	7	1	15
CC(=O)C1=CCC(c2ccccc2)N(S(=O)(=O)c2cccc(C)c2)C1 (stereo not drawn)	·	-2	·	·	·
O=C(COC(=O)CCC(=O)c1ccc(F)cc1)NCc1ccccc1Cl	·	5	·	-4	·
CN(C)CC(C)(C)CNS(=O)(=O)c1ccc(Cl)cc1	-2	14	-3	-19	-8
O=C1C(=Cc2ccncc2)CCCc2ccccc21	·	1	·	70*	·
Nc1ccn([C@@H]2O[C@H](CNCc3cccc(OC4CCCC4)c3)[C@@H](O)[C@H]2O)c(=O)n1	·	6	·	-2	·
CC1(C)S[C@@H]2[C@H](NC(=O)[C@H](N)c3ccccc3)C(=O)N2[C@H]1C(=O)O	7	3	63	20	13*
COc1ccc2c(c1)CCN1C2CCN2C(=O)CCC21 (stereo not drawn)	16	58*	73*	-3	46*
CNC(=O)c1cc(OCC(F)(F)F)ccc1OCC(F)(F)F	61*	-8	-11	2	0
COc1cc([N+](=O)[O-])ccc1-c1ccc(/C=N/NC(N)=O)o1	30	-97	65	-53	44*
N=c1c(C(=O)NC2CCCC2)cc2c(=O)n3ccccc3nc2n1C1CCCC1	18	-6	-2	6	-1
CCOC(=O)C1=C(O)/C(=C/c2ccc(-c3ccccc3C(=O)O)o2)SC1=Nc1ccc(C)cc1	·	-110	·	-26	·
C/C(=N\NC(=O)C(C)Oc1ccc([N+](=O)[O-])cc1)c1ccccn1 (stereo not drawn)	7	4	13	55*	10
COc1cc(/C=N/N(C)c2ccccc2)cc(Cl)c1O	8	8	6	53*	10
CCCCCCCc1nc2c(=O)n(C)c3ccccc3c2o1	63*	-32	-6	21	-5
Cc1ccc(C)c(N2CCN(C(=O)CCn3c(=S)[nH]c4cc5c(cc4c3=O)OCO5)CC2)c1	70*	-61	-8	14	-11
COCCN(CCOC)Cc1c(O)ccc2c1O/C(=C\c1ccco1)C2=O	27	70	91*	-12	86*

Assay outcomes deposited in PubChem by Sanford-Burnham Center for Chemical Genomics.
